High-throughput results as filed in PubChem BioAssay.
RGS7-Gao reg: modulates binding of RGS7 to human Galphao; P09471; Multiplexed bead flow cytometry; actives lie on both sides; actives 0.35% (n = 220,000); AID 1439; binding response (% of control), % at 10 µM; in the data active means binding response below about 49% or above about 150%; inconclusive means no clear call, values can overlap the other calls; inactive means in between;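 further: fluorescent Galphao held in activated GDP-AlF4 state binding bead-coupled RGS7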
Target sequence (P09471 whole entry, looked up): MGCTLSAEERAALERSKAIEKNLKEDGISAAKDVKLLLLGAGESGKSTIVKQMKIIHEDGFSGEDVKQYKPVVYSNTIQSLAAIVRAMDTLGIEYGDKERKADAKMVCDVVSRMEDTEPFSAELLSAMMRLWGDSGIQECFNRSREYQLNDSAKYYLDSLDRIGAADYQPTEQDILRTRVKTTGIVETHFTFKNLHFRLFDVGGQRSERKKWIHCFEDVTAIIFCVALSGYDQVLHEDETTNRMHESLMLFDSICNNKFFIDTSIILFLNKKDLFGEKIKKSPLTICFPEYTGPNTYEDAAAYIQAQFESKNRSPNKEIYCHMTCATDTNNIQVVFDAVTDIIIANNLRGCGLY
RGS4-Gao reg: modulates binding of RGS4 to human Galphao; P09471; Multiplexed bead flow cytometry; actives lie on both sides; binding response (% of control), % at 10 µM; actives 0.33% (n = 220,000); in the data active means binding response below about 49% or above about 150%; inactive means in between;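 further: fluorescent Galphao activated with aluminum fluoride binding bead-coupled RGS4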
RGS8-Gao: human RGS8-Galphao interaction regulation | P09471 | multiplexed bead flow cytometry, RGS8-Galphao binding; actives lie on both sides | response (percent of control binding), % at 10 µM | actives 0.34% (n = 220,000) | AID 1423; in the data active means response below about 60% or above about 140%; inactive means in between;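 further: Galphao activated as the GDP aluminium fluoride complex binding bead-coupled RGS8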
Avidin fluor: avidin bead compound fluorescence profile. Avidin beads, compound fluorescence 488/530 nm, flow cytometry; stronger effect = higher value. fluorescence (KMESF) at 10 µM. AID 1775. actives 0.38% (n = 220,000); in the data active means fluorescence above about 47
GSH fluor: compound fluoresces at 488/530 nm on GSH beads; GSH beads flow cytometry, compound fluorescence 488/530 nm; stronger effect = higher value; fluorescence (KMESF) at 10 µM; actives 0.25% (n = 190,000); AID 1776; in the data active means fluorescence above about 89;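 further: glutathione beads carrying GST-tagged Bcl family fusion proteins plus one bare bead set; values are compound well signal with DMSO vehicle wells as background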
RGS16-Gao HTS: regulators of human RGS16-Galphao interaction; O15492+P09471; bead-based flow cytometry RGS16-Galphao binding, fluorescence; actives lie on both sides; binding response (% of control), % at 10 µM; actives 0.38% (n = 220,000); AID 1441;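 further: Galphao activated by GDP with aluminum fluoride before binding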
RGS-Gao: modulates binding between human RGS4 and Galphao; shares compounds with RGS16-Gao HTS; multiplexed bead flow cytometry, RGS–Galpha-o binding; RGS4–Galpha-o binding response, % at 10 µM; actives 99% (n = 1,600);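 further: fluorescently labeled Galpha-o bound to GDP with aluminium fluoride binding biotinylated RGS beads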
Target sequence (P09471 whole entry, looked up): as above
Target sequence (P49798 whole entry, looked up): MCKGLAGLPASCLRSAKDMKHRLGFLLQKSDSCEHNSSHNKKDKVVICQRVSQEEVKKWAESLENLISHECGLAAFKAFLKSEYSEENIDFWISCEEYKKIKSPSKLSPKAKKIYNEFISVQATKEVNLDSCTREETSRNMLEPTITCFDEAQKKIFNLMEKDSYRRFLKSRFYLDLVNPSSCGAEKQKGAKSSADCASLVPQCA
Biotin-avidin: counter-screen: compounds disrupting biotin binding to avidin beads | shares compounds with RGS16-Gao HTS | streptavidin beads, fluorescein-biotin binding, flow cytometry | inhibition, % at 10 µM | 1,700 tested, under 10 active;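 active means inhibition above 50%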;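 further: median green fluorescence of gated singlet beads compared with DMSO control wells; 0% = DMSO wells and 100% = complete loss of bead fluorescence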
RGS8-Gao confirm: confirmation of regulators of human RGS8-Galphao interaction; shares compounds with RGS16-Gao HTS; bead-based flow cytometry RGS8-Galphao binding, fluorescence; actives lie on both sides; binding response (% of control), % at 10 µM; actives 3% (n = 1,700); AID 1836; in the data active means binding response below about 72% or above about 130%; inactive means in between;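 further: Galphao activated as GDP AlF4 complex before binding bead RGS8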
RGS7-Gao single: confirmation of regulators of human RGS7-Galphao interaction; shares compounds with RGS16-Gao HTS; bead-based flow cytometry RGS7-Galphao binding; actives lie on both sides; response (percent of control binding), % at 10 µM; actives 7.8% (n = 1,700); in the data active means response below about 75% or above about 130%; inactive means in between;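 further: fluorescent Galphao activated with GDP and aluminum fluoride binding bead-coupled RGS7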
RGS16-Gao conf: confirmation of regulators of human RGS16-Galphao interaction. bead-based flow cytometry, RGS16-Galphao binding; actives lie on both sides. actives 4% (n = 1,700). response (% of control binding), % at 10 µM. shares compounds with RGS16-Gao HTS; in the data active means response below about 74% or above about 130%; inactive means in between;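 further: Galphao activated as the GDP aluminium fluoride complex binding bead-coupled RGS16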
RGS4-Gao confirm: RGS4-Galphao interaction regulation, single point confirmation | shares compounds with RGS16-Gao HTS | RGS4-Galphao binding, multiplexed bead flow cytometry; actives lie on both sides | binding response (% of control), % at 10 µM | actives 4% (n = 1,700); in the data active means binding response below about 74% or above about 130%; inactive means in between
RGS19-Gao conf: confirmation of regulators of human RGS19-Galphao interaction; shares compounds with RGS16-Gao HTS; bead-based flow cytometry RGS19-Galphao binding; actives lie on both sides; response (percent of control binding), % at 10 µM; actives 5% (n = 1,700); AID 1841; in the data active means response below about 50% or above about 160%; inactive means in between;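 further: 100% = no compound control and 0% = blank background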
Starred values were filed as active, the others as inactive; ? = inconclusive; . = not tested or not shown; [ ] = dose if it differs, or a comment. Only some compounds are listed: those with a hit (about 1.2% of all), similar ones and a draw of the others. Unless noted, how the calls were made is not given here.

SMILES	RGS7-Gao reg	RGS4-Gao reg	RGS8-Gao	Avidin fluor	GSH fluor	RGS16-Gao HTS	RGS-Gao	Biotin-avidin	RGS8-Gao confirm	RGS7-Gao single	RGS16-Gao conf	RGS4-Gao confirm	RGS19-Gao conf
O=C(NCc1cccnc1)c1ccc(COc2ccc(Cl)cc2Cl)o1	99	101	99	10	19	101	.	.	.	.	.	.	.
Cc1ccc2cc(C#N)c(SCC(=O)N3CCCC3)nc2c1	?	99	105	9	.	108	.	.	.	.	.	.	.
Cn1c(=O)c2c(nc(OCC3COC(C)(C)O3)n2Cc2ccccc2F)n(C)c1=O (stereo not given)	164*[activator]	165*[activator]	145*[activator]	12	31	161	.	0	102	97	99	95	91
Cc1ccc(N=Nc2ccc(O)c3ncccc23)cc1	65	68	71	4	3	10*	68*	-4	102	96	106	96	84
COc1cccc(/C=N/NC(=O)c2ccccc2)c1OS(=O)(=O)c1ccccc1	89	91	75	9	7	25*	91*	-1	101	100	97	100	100
CCC(C)(C)NC(=O)C(c1cccn1C)N(C(=O)Cn1nnc2ccccc21)c1ccccc1OC (stereo not given)	79	77	68	5	16	24*	77*	-1	97	48*	79	60*	59
O=C1/C(=C/c2ccncc2)N=C2CCCCCN12	?	81	89	7	.	82	.	.	.	.	.	.	.
COc1cc(-c2nnc(-c3ccccc3)o2)cc(OC)c1OC	.	.	.	.	18	.	.	.	.	.	.	.	.
COc1ccc(C=O)cc1COc1ccccc1F	91	92	82	8	3	45	.	.	.	.	.	.	.
CC(=O)c1ccc(NC(=O)Nc2ccc(Br)cc2C)cc1	216*[activator]	204*[activator]	88	76*	20	184*[activator]	.	0	98	95	100	99	87
O=C(c1cc([N+](=O)[O-])ccc1N1CCOCC1)N1CCOCC1	98	96	89	1	9	70	.	.	.	.	.	.	.
CC(C(=O)c1ccc(-c2ccccc2)cc1)[n+]1cccc(NC(=O)c2ccccc2)c1 (stereo not given)	.	.	.	.	.	.	.	3	106	111	102	108	84
CCC(CO)NCCNC(CC)CO (stereo not given)	61	27*	86	10	11	-120	.	1	99	89	98	95	79
O=C(Nc1ccccn1)C(=O)Nc1ccccn1	?	106	103	3	.	102	.	.	.	.	.	.	.
Nc1ccc(C(CC(=O)O)n2cccc2)cc1 (stereo not given)	39*	83	72	13	7	96	83*	-1	97	80	90	89	66
O=C(CCc1ccccc1)NNC(=O)c1ccc(NC(=O)c2ccccc2)cc1	85	82	77	4	10	2.7*	82*	-2	99	91	96	94	92
CN(C)c1ccc(/C=N/n2ncc3ccccc32)cc1	102	103	103	7	11	106	.	.	.	.	.	.	.
CC(C)OC(=O)c1c(NC(=O)Cn2cnc([N+](=O)[O-])n2)sc2c1CCCC2	.	.	.	.	18	.	.	0	98	106	96	97	106
O=C(NCc1ccco1)c1ccc(S(=O)(=O)N2CCCc3ccccc32)cc1	89	80	77	0	43	-44*	80*	.	.	.	.	.	.
Cn1cc2cccc([N+](=O)[O-])c2n1	99	97	101	10	13	98	.	.	.	.	.	.	.
N#CC1=C(N)OC2=C(CC/C2=C\c2ccccc2Cl)C1c1ccccc1Cl (stereo not given)	101	104	100	11	10	103	.	.	.	.	.	.	.
COc1ccc(C(=O)NCC(=O)N2CCCC(C)C2)cc1OC (stereo not given)	?	101	99	11	12	99	.	.	.	.	.	.	.
Cc1ccc(-n2c(C)cc(C(=O)COc3c(CO)cc(F)cc3CO)c2C)cc1C	115	116	153*[activator]	4	10	332	116*	2	105	104	104	103	108
c1ccc(Cn2cnc3ccccc32)cc1	34*	33*	35*	8	13	26	.	-1	109	116	113	115	112
COc1ccc(C(=O)C2CCCN(Cc3c(C)[nH]c4ccccc34)C2)c(OC)c1 (stereo not given)	100	104	101	2	14	104	.	.	.	.	.	.	.
SMILES	RGS7-Gao reg	RGS4-Gao reg	RGS8-Gao	Avidin fluor	GSH fluor	RGS16-Gao HTS	RGS-Gao	Biotin-avidin	RGS8-Gao confirm	RGS7-Gao single	RGS16-Gao conf	RGS4-Gao confirm	RGS19-Gao conf
O=C(O)CSc1c(-c2ccccc2)[nH]c2ccccc12	70	77	62	5	9	-3.1*	77*	-1	100	97	99	101	91
O=C(CCSc1nnc2ccc3ccccc3n12)Nc1ccc(F)cc1	.	.	.	.	37	.	.	-2	102	103	101	104	108
CC(C)CNC(=O)CCCc1ccccc1	95	99	100	9	8	100	.	.	.	.	.	.	.
COc1ccc(C(=O)c2cc([N+](=O)[O-])ccc2N2CCOCC2)cc1	93	89	87	1	10	69	.	.	.	.	.	.	.
O=C(CSc1nc2ccc([N+](=O)[O-])cc2s1)c1ccc2ccccc2c1	?	3.0*	31*	0	.	5.0*	.	1	101	106	104	105	109
CC(C)(C)NC(=O)NC(=O)COC(=O)c1cccc(F)c1	94	90	94	4	24	88	.	.	.	.	.	.	.
CCNC(=S)N(Cc1ccc(OC)cc1)C1CC(=O)N(c2ccc(OCC)cc2)C1=O (stereo not given)	.	.	.	.	18	.	.	0	102	108	107	103	99
O=C(Cc1noc2ccccc12)Nc1ccc2ccccc2c1	89	91	70	4	22	25*	91*	0	94	88	89	91	99
